Results from PubChem BioAssay AID1159580 (chemical genetic matrix, 2015).
Values joined by “and” are separate entries in the source; they are usually repeats but may differ in a detail not shown here. Identical values can stand only once. Among all 5,500 compounds or so, about 2,000 (36%) were called active. Inconclusive results (about 18%) are left out. Rule as the data show it: active = normalized growth mostly below about 0.91 (no sharp cut-off); inconclusive = no clear call, values can overlap the other calls; inactive = mostly above about 0.92. The list shows a part of the results.

Assay: chemical genetic growth profiling, strain panel (AID 1159580);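 also: tested at 20 µM; growth read once vehicle control cultures reached saturation at 30 °C; 1 = growth at the plate median or of vehicle wells; lower values mean less growth of the strain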
Settings: S. cerevisiae deletion strains, growth OD

Measured: normalized growth

CC[C@@]1(O)C[C@H](O)c2c(cc3c(c2O)C(=O)c2c(O)ccc(O)c2C3=O)[C@H]1C(=O)OC
0.21 (active) and 0.986 (inactive): locus YJL095W, strain BCK1, stronger effect = lower value
inactive: locus YAL026C, strain drs2, stronger effect = lower value 0.936 | locus YBR021W, strain FUR4, stronger effect = lower value 1.06 | locus YBR023C, strain chs3, stronger effect = lower value 0.924 | locus YBR171W, strain sec66, stronger effect = lower value 1.02 | locus YBR229C, strain ROT2, stronger effect = lower value 0.931 | locus YBR279W, strain paf1, stronger effect = lower value 0.964 | locus YCL069W, strain vba3, stronger effect = lower value 0.993 | locus YCR088W, strain abp1, stronger effect = lower value 0.963 | locus YDL005C, strain med2, stronger effect = lower value 1.01 | locus YDL040C, strain nat1, stronger effect = lower value 0.967 | locus YDR001C, strain nth1, stronger effect = lower value 1 | locus YDR159W, strain sac3, stronger effect = lower value 0.873 | locus YDR297W, strain sur2, stronger effect = lower value 0.94 | locus YDR334W, strain swr1, stronger effect = lower value 1.01 | locus YDR335W, strain msn5, stronger effect = lower value 0.961 | locus YDR392W, strain spt3, stronger effect = lower value 0.799 | locus YEL003W, strain gim4, stronger effect = lower value 0.958 | locus YEL037C, strain rad23, stronger effect = lower value 0.997 | locus YEL061C, strain CIN8 (second series), stronger effect = lower value 1.01 | locus YER110C, stronger effect = lower value 0.98 | locus YER111C, strain swi4, stronger effect = lower value 1.03 | locus YER155C, strain BEM2 (second series), stronger effect = lower value 1.06 | locus YGL078C, strain dbp3, stronger effect = lower value 0.935 | locus YGL167C, strain pmr1, stronger effect = lower value 0.976 | locus YGL173C, strain kem1, stronger effect = lower value 0.906 | locus YGL227W, strain vid30, stronger effect = lower value 1.01 | locus YGL240W, strain doc1, stronger effect = lower value 0.894 | locus YGR252W, strain gcn5, stronger effect = lower value 0.832 | locus YHR013C, strain ard1, stronger effect = lower value 1 | locus YHR030C, strain SLT2, stronger effect = lower value 0.97 | locus YHR079C, strain IRE1, stronger effect = lower value 0.984 | locus YHR142W, strain chs7, stronger effect = lower value 0.883 | locus YJL129C, strain trk1, stronger effect = lower value 0.989 | locus YJL154C, strain vps35, stronger effect = lower value 0.996 | locus YJL168C, strain set2, stronger effect = lower value 0.942 | locus YJR066W, strain TOR1, stronger effect = lower value 0.941 | locus YKR026C, strain gcn3, stronger effect = lower value 0.994 | locus YKR091W, strain srl3, stronger effect = lower value 1 | locus YLL001W, strain dnm1, stronger effect = lower value 0.953 | locus YLL026W, stronger effect = lower value 0.956 | locus YLL041C, strain sdh2, stronger effect = lower value 0.982 | locus YLR102C, strain apc9, stronger effect = lower value 0.984 | locus YLR113W, strain HOG1, stronger effect = lower value 0.971 | locus YLR342W, strain FKS1 (second series), stronger effect = lower value 0.857 | locus YLR342W, strain FKS1, stronger effect = lower value 0.958 | locus YLR357W, strain rsc2, stronger effect = lower value 1.01 | locus YLR370C, strain arc18, stronger effect = lower value 0.96 | locus YLR371W, strain rom2, stronger effect = lower value 0.991 | locus YLR384C, strain iki3, stronger effect = lower value 1.02 | locus YML120C, strain ndi1, stronger effect = lower value 0.962 | locus YMR125W, strain sto1, stronger effect = lower value 1.08 | locus YMR129W, stronger effect = lower value 0.997 | locus YMR205C, strain PFK2, stronger effect = lower value 0.983 | locus YMR231W, strain pep5, stronger effect = lower value 1.01 | locus YMR307W, strain GAS1, stronger effect = lower value 0.641 | locus YNL071W, strain lat1, stronger effect = lower value 0.932 | locus YNL183C, strain NPR1, stronger effect = lower value 0.929 | locus YNL322C, strain KRE1 (second series), stronger effect = lower value 0.919 | locus YNR049C, strain mso1, stronger effect = lower value 0.976 | locus YOL012C, strain htz1 0.287 | locus YOR001W, strain rrp6, stronger effect = lower value 0.943 | locus YOR080W, strain dia2, stronger effect = lower value 0.941 | locus YOR231W, strain MKK1, stronger effect = lower value 0.981 | locus YOR265W, strain rbl2, stronger effect = lower value 0.938 | locus YOR290C, strain snf2, stronger effect = lower value 0.911 | locus YOR316C, strain cot1, stronger effect = lower value 1 | locus YPL078C, strain atp4, stronger effect = lower value 0.961 | locus YPL240C, strain hsp82, stronger effect = lower value 0.979 | locus YPL256C, strain CLN2, stronger effect = lower value 0.995 | locus YPR119W, strain clb2, stronger effect = lower value 0.952
active: locus YAL013W, strain DEP1, stronger effect = lower value 0.495 | locus YAL021C, strain ccr4, stronger effect = lower value 0.768 | locus YAL030W, strain snc1, stronger effect = lower value 0.908 | locus YBL061C, strain skt5, stronger effect = lower value 0.89 | locus YBR009C, strain hhf1, stronger effect = lower value 0.805 | locus YBR231C, strain swc5, stronger effect = lower value 0.751 | locus YCL011C, strain gbp2, stronger effect = lower value 0.874 | locus YCL016C, strain dcc1, stronger effect = lower value 0.607 | locus YCL029C, strain bik1, stronger effect = lower value 0.873 | locus YDL035C, strain GPR1, stronger effect = lower value 0.779 | locus YDL074C, strain BRE1, stronger effect = lower value 0.588 | locus YDL101C, strain DUN1, stronger effect = lower value 0.659 | locus YDL134C, strain PPH21, stronger effect = lower value 0.622 | locus YDL185W, strain tfp1, stronger effect = lower value 0.774 | locus YDL192W, strain arf1, stronger effect = lower value 0.735 | locus YDR069C, strain doa4, stronger effect = lower value 0.896 | locus YDR101C, strain arx1, stronger effect = lower value 0.848 | locus YDR137W, strain rgp1, stronger effect = lower value 0.707 | locus YDR150W, strain NUM1, stronger effect = lower value 0.879 | locus YDR162C, strain NBP2, stronger effect = lower value 0.414 | locus YDR195W, strain ref2 1.28 [resistant] | locus YDR318W, strain mcm21, stronger effect = lower value 0.861 | locus YDR388W, stronger effect = lower value 0.811 | locus YDR502C, strain sam2, stronger effect = lower value 0.7 | locus YEL061C, strain CIN8, stronger effect = lower value 0.7 | locus YER015W, strain faa2, stronger effect = lower value 0.894 | locus YER016W, strain bim1, stronger effect = lower value 0.909 | locus YER155C, strain BEM2, stronger effect = lower value 0.638 | locus YER167W, strain BCK2, stronger effect = lower value 0.713 | locus YFR010W, strain ubp6, stronger effect = lower value 0.894 | locus YGL086W, strain mad1, stronger effect = lower value 0.718 | locus YGL248W, strain PDE1, stronger effect = lower value 0.682 | locus YGL253W, strain hxk2, stronger effect = lower value 0.825 | locus YGR135W, strain pre9, stronger effect = lower value 0.818 | locus YHR027C, strain rpn1, stronger effect = lower value 0.713 | locus YHR079C, strain IRE1 (second series), stronger effect = lower value 0.856 | locus YHR094C, strain hxt1, stronger effect = lower value 0.88 | locus YHR129C, strain ARP1, stronger effect = lower value 0.638 | locus YHR200W, strain rpn10, stronger effect = lower value 0.771 | locus YIL066C, strain RNR3, stronger effect = lower value 0.421 | locus YIL073C, strain SPO22, stronger effect = lower value 0.593 | locus YIL125W, strain kgd1, stronger effect = lower value 0.861 | locus YIR030C, strain dcg1, stronger effect = lower value 0.908 | locus YJL092W, strain hpr5, stronger effect = lower value 0.734 | locus YJL095W, strain BCK1 (second series), stronger effect = lower value 0.912 | locus YJL115W, strain asf1, stronger effect = lower value 0.394 | locus YJL134W, strain LCB3, stronger effect = lower value 0.905 | locus YJL164C, strain tpk1, stronger effect = lower value 0.887 | locus YJL166W, strain qcr8, stronger effect = lower value 0.838 | locus YJL187C, strain SWE1 (second series), stronger effect = lower value 0.344 | locus YJR043C, strain POL32, stronger effect = lower value 0.696 | locus YKL009W, strain mrt4, stronger effect = lower value 1.54 [resistant] | locus YKL085W, strain MDH1 (second series), stronger effect = lower value 0.818 | locus YKL085W, strain MDH1, stronger effect = lower value 0.818 | locus YKL160W, strain elf1, stronger effect = lower value 0.9 | locus YKR001C, strain vps1, stronger effect = lower value 0.354 | locus YLR027C, strain aat2, stronger effect = lower value 0.869 | locus YLR039C, strain RIC1, stronger effect = lower value 0.395 | locus YLR058C, strain SHM2, stronger effect = lower value 0.643 | locus YLR221C, strain rsa3, stronger effect = lower value 0.901 | locus YLR258W, strain gsy2, stronger effect = lower value 0.9 | locus YLR262C, strain YPT6 (second series), stronger effect = lower value 0.795 | locus YLR268W, strain sec22, stronger effect = lower value 0.545 | locus YLR320W, strain mms22, stronger effect = lower value 0.216 | locus YLR418C, strain cdc73, stronger effect = lower value 0.56 | locus YML016C, strain PPZ1, stronger effect = lower value 0.815 | locus YML032C, strain rad52, stronger effect = lower value 0.175 | locus YML124C, strain tub3, stronger effect = lower value 0.808 | locus YMR058W, strain fet3, stronger effect = lower value 0.815 | locus YMR078C, strain ctf18, stronger effect = lower value 0.335 | locus YMR223W, strain ubp8, stronger effect = lower value 0.602 | locus YNL067W, strain RPL9B, stronger effect = lower value 0.691 | locus YNL209W, strain ssb2, stronger effect = lower value 0.895 | locus YNL233W, strain BNI4, stronger effect = lower value 0.511 | locus YNL248C, strain rpa49, stronger effect = lower value 0.706 | locus YNL250W, strain rad50, stronger effect = lower value 0.144 | locus YNL271C, strain bni1, stronger effect = lower value 0.885 | locus YNL298W, strain CLA4, stronger effect = lower value 0.891 | locus YNL307C, strain MCK1, stronger effect = lower value 0.785 | locus YNL322C, strain KRE1, stronger effect = lower value 0.751 | locus YNR052C, strain pop2, stronger effect = lower value 0.666 | locus YOL147C, strain pex11, stronger effect = lower value 0.802 | locus YOR061W, strain CKA2, stronger effect = lower value 0.793 | locus YOR069W, strain VPS5, stronger effect = lower value 0.577 | locus YOR070C, strain gyp1, stronger effect = lower value 0.877 | locus YOR083W, strain WHI5, stronger effect = lower value 0.806 | locus YOR106W, strain vam3, stronger effect = lower value 0.593 | locus YOR136W, strain idh2, stronger effect = lower value 0.877 | locus YOR144C, strain elg1, stronger effect = lower value 0.812 | locus YOR184W, strain ser1, stronger effect = lower value 0.426 | locus YOR270C, strain vph1, stronger effect = lower value 0.409 | locus YPL051W, strain arl3, stronger effect = lower value 0.685 | locus YPL055C, strain LGE1, stronger effect = lower value 0.146 | locus YPL106C, strain sse1, stronger effect = lower value 1.21 [resistant] | locus YPR141C, strain kar3, stronger effect = lower value 0.912 | locus YPR163C, strain tif3, stronger effect = lower value 0.72 | locus YPR167C, strain met16, stronger effect = lower value 0.597 | strain wtn01, stronger effect = lower value 0.703
